As usually defined, the inhibition is the percentage by which the read-out fell short of the control.

Values without a mark were called inactive. How the calls were made is not given here.

Results on 40 compounds are retold here after PubChem BioAssay.

The target of the test is Pantothenate synthetase (Mycobacterium tuberculosis (strain ATCC 25618 / H37Rv)) (UniProt P9WIL5). The test is described as follows: Recombinant Mtb pantothenate synthetase (PanC) inhibitors, coupled enzyme, confirmatory (AID 375).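 Further: 0% = full reaction with vehicle and 100% = no enzyme background.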 The conditions noted are these: coupled enzyme assay; at 10 µM, hits give high values.
Chain of Pantothenate synthetase (Mycobacterium tuberculosis (strain ATCC 25618 / H37Rv)) (P9WIL5 whole entry, looked up): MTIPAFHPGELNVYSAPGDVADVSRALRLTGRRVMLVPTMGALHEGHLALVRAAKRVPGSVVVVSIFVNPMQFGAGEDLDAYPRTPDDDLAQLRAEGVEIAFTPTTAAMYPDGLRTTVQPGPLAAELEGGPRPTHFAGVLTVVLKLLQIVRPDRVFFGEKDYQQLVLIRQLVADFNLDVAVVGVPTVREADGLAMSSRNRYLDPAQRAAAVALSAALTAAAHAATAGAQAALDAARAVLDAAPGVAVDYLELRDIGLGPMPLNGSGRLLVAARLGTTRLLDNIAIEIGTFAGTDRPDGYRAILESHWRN
On to `CCN1CCN(CCCNC(=O)c2cn(CCOC)c(=O)c3c2c2ccccc2n3C)CC1`, for which the inhibition is 0%.

With `CCOC(=O)c1ccc(Oc2nc(SC)nc(N(C)C)n2)cc1`, the inhibition is 1%.

With `O=C(CCCCn1c(=O)c2ccccc2n(Cc2ccc(Cl)cc2)c1=O)NCc1ccco1`, the inhibition was 0%.

With `Cc1n[nH]c(C)c1S(=O)(=O)Nc1ccc2c(c1)OCCO2`, the inhibition was 0%.

As for `Cc1ccc(S(=O)(=O)N2CCCC(c3nnc4n3-c3ccccc3SC4)C2)cc1` (stereo not given), the inhibition was 9%.

Regarding `CCOC(=O)C1CCN(c2c(NCCCN(CC)c3ccccc3)c(=O)c2=O)CC1`, the inhibition was 0%.

In the case of `COC(=O)Cn1c2ccccc2c2nc(C)sc21`, the inhibition was 0%.

As to `CCCn1c(N2CCN(CC(=O)NCc3cccs3)CC2)nc2ccccc21`, the inhibition was 9%.

Consider `CC1(C)CC(=O)C2=C(C1)OC(N)=C(C#N)C2C1CC=CCC1` (stereo not given), for which the inhibition was 1%.

As to `Cc1cc(Nc2ccccc2)n(CCC#N)n1`, the inhibition is 14%.

As for `Cc1ccc(S(=O)(=O)N2CCCC(C(=O)NC3=NCCS3)C2)cc1` (stereo not given), the inhibition was 12%.

In the case of `Cc1cc(C(F)(F)F)nc(NCc2cccnc2)n1`, the inhibition is 0%.

Take `O=C(C1CCN(S(=O)(=O)c2cccnc2)CC1)N1CCN(c2ccc(Cl)cc2)CC1`: the inhibition was 0%.

Turning to `Cn1cc(CC(=O)Nc2cccc(C#N)c2)c2ccccc21`, the inhibition was 6%.

With `Cc1cc(C)cc(NC(=O)C2CCCN(c3nccc(C)n3)C2)c1` (stereo not given), the inhibition was 0%.

Take `O=C(c1cccnc1)N1CCN(C(=O)c2ccccc2F)CC1`: the inhibition is 4%.

For `C=C(C)COc1ccc(-c2nc(N)ncc2-c2ccc(OC)cc2)c(O)c1`, the inhibition is 2%.

For `CSC1=C(C#N)C(C)CC(=O)N1` (stereo not given), the inhibition was 0%.

`Cc1cc(Nc2ccccc2F)n2ncnc2n1`: the inhibition was 0%.

For the compound `CCCCN(CCCC)CCCOC(=O)c1ccc(N)cc1`, the inhibition was 0%.

In the case of `COc1cc(NC(=O)C2C3C=CC(C3)C2C(=O)O)c(OC)cc1Cl` (stereo not given), the inhibition is 0%.

As to `CCOC(=O)c1c(C)oc2ccc(OCC(=O)N(CC)CC)cc12`, the inhibition is 4%.

For `O=C(NC1CCCCC1)c1ccc(S(=O)(=O)N2CCCCC2)cc1`, the inhibition was 0%.

Take `CC(C(=O)NC(=O)NC1CCCCC1)N1CCN(c2ccccn2)CC1` (stereo not given): the inhibition was 0%.

As to `O=C(NC1CCCC1)c1ccc2nc[nH]c2c1`, the inhibition was 0%.

Regarding `Cc1ccc2cc(CN(CCN3CCCC3)C(=O)Nc3ccc(F)cc3)c(=O)[nH]c2c1C`, the inhibition is 0%.

On to `O=C(Nc1ccc(S(=O)(=O)N2CCCCCC2)cc1)c1ccco1`, for which the inhibition was 2%.

As to `Cc1ccccc1-n1nc(C)c2cc(C(=O)NCc3cccnc3)sc21`, the inhibition was 0%.

In the case of `CCOC(=O)c1ccccc1NC(=O)c1ccc(NS(C)(=O)=O)cc1`, the inhibition was 0%.

Consider `COC(=O)C1=C(C)Nc2ncnn2C1c1ccc(C)o1` (stereo not given), for which the inhibition was 0%.

Consider `COc1ccc(CCn2c(C)cc(C(=O)CSc3nnnn3C)c2C)cc1`, for which the inhibition was 0%.

As for `Cc1cccc(NC(=O)c2ccc3ccccc3n2)n1`, the inhibition is 0%.

Regarding `CCC1CCCCN1C(=O)CSc1nnc(-c2ccco2)o1` (stereo not given), the inhibition is 1%.

In the case of `O=C(COC(=O)c1ccccc1Oc1ccccc1)NC1CCS(=O)(=O)C1` (stereo not given), the inhibition is 0%.

In the case of `C[C@]12CCC(=O)C=C1CC[C@@H]1[C@@H]2[C@@H](O)C[C@@]2(C)[C@H]1CC[C@]2(O)C(=O)CO`, the inhibition was 0%.

As for `Cc1occc1-c1nnc(SCC(=O)NCC2CCCO2)n1C` (stereo not given), the inhibition is 7%.

For the compound `O=C(Cn1nnc2c(cnn2-c2ccc(F)cc2)c1=O)c1ccccc1F`, the inhibition was 1%.

With `O=c1[nH]c2sc3c(c2c2nncn12)CCCC3`, the inhibition was 0%.

In the case of `COc1ccc(N2CCN(c3oc(COc4ccccc4Cl)nc3C#N)CC2)cc1`, the inhibition is 0%.

On to `CCn1c(=S)sc2nc(C)sc21`, for which the inhibition was 1%.
